The values that follow come from PubChem BioAssay (NCATS).

Results filed as inconclusive are left out. The source made the active and inactive calls. Calls come from the whole dose curve; as a rule, active = well fitted cell-killing curve with a large enough effect; inconclusive = small, poorly fitted or top-dose-only effect, or effect the other way; inactive = no such curve, though single readings can be large or run the other way.
Potency is the fitted concentration of half-maximal effect.

This experiment is described as follows: Quantitative High-Throughput drug screen in 47 multiple myeloma cell lines against the NCATS MIPE library collection: U266_ATCC cell viability assay (AID 1919864). Note: nearly all actives have a fitted effect of over 35% in size. The conditions noted are these: U266 myeloma viability, CellTiter-Glo ATP luminescence, 48 h; series mostly up to 45.8 µM. From the text:
PI: Beverly A. Mock Ph.D.
Laboratory of Cancer Biology and Genetics,
Center for Cancer Research, National Cancer Institute,
National Institute of Health, Bethesda, Maryland
Drug resistance and disease progression are common in multiple myeloma (MM) patients, underscoring the need for new therapeutic combinations. […] We hypothesized that effective combinations would reduce MYC expression and enhance p16 activity. […] These preclinical data identify potentially useful drug combinations for evaluation in drug-resistant MM and reveal potential mechanisms of combined drug sensitivity.
Described herein is the primary MIPE qHTS used to cherrypick compounds. Validated compounds were then further tested for potential synergistic activiy.
[1] Peat TJ, Gaikwad SM, Dubois W, Gyabaah-Kessie N, Zhang S, Gorjifard S, Phyo Z, Andres M, Hughitt VK, Simpson RM, Miller MA, Girvin AT, Taylor A, Williams D, D'Antonio N, Zhang Y, Rajagopalan A, Flietner E, Wilson K, Zhang X, Shinn P, Klumpp-Thomas C, McKnight C, Itkin Z, Chen L, Kazandijian D, Zhang J, Michalowski AM, Simmons JK, Keats J, Thomas CJ, Mock BA. Drug combinations identified by high-throughput screening promote cell cycle transition and upregulate Smad pathways in myeloma. Cancer Lett. 2023 Aug 1;568:216284. doi: 10.1016/j.canlet.2023.216284. Epub 2023 Jun 24. PMID: 37356470; PMCID: PMC10408729.
SEQUENCE No. (e.g., 1, 2, 3, etc.); […] (e.g., Cells, Incubation, Reagent, etc.); VALUE and DESCRIPTION.
1; Cells; 5 uL; white, solid bottom 1536-well Greiner assay plate.
2; Compounds; 23 nL; Kalypsis pin tool (Wako USA) equipped with a 1536-well pin head to transfer to the assay plates.
3; Incubation; 48 hours; 37C incubation.
4; Reagent;5uL; CellTiter Glo (Promega).
5; Detector; 425V; Luminescence; Viewlux PerkinElmer.
NOTES (numbers refer to Sequence numbers above)
1. The cell-based screening methods employed in this study were like those previously published. Briefly, the corresponding myeloma cell lines were screened in 1,536-well plates with 500 cells, 5-uL per well for inhibition of cell viability (assessed by measuring ATP levels with CellTiterGlo).
2. NCATS MIPE 4.0 library of approved and investigational drugs were added using the Kalypsis pin tool. Wells treated with DMSO only for 100% viability and media only for 0% viability were used as controls.
3. The assay plates were covered and incubated for 48 hours in a 37C, 5% CO2 incubator with controlled humidity.
4. After 48 hours, CellTilter-GloTM luminescent substrate mix (Promega) reagent was added to the assay plate and plates we incubated for 5 min at room temperature.
5. Signal was measured as median relative luminescence units on a ViewLux (PerkinElmer) multiplate reader.
[1] Heske CM, Davis MI, Baumgart JT, Wilson K, Gormally MV, Chen L, Zhang X, Ceribelli M, Duveau DY, Guha R, Ferrer M, Arnaldez FI, Ji J, Tran HL, Zhang Y, Mendoza A, Helman LJ, Thomas CJ. Matrix Screen Identifies Synergistic Combination of PARP Inhibitors and Nicotinamide Phosphoribosyltransferase (NAMPT) Inhibitors in Ewing Sarcoma. Clin Cancer Res. 2017 Dec 1;23(23):7301-7311. doi: 10.1158/1078-0432.CCR-17-1121. Epub 2017 Sep 12. PMID: 28899971; PMCID: PMC6636827.
A general note: Cellular ATP, detected with luciferase, serves as a proxy for viable cell number.
As for `CC(=O)ON=C1C(c2c(O)[nH]c3cc(Br)ccc23)=Nc2ccccc21`, the Potency was 14.8 µM (active).
For `Cc1cnc(Nc2ccc(N3CCN(C)CC3)cc2)nc1Nc1cccc(S(=O)(=O)NC(C)(C)C)c1`, the Potency is 11.8 µM (active).
Regarding `COc1cc(OC)cc(-c2ccc3ncc4ccc(=O)n(-c5ccc(N6CCNCC6)c(C(F)(F)F)c5)c4c3c2)c1`, the Potency is 11.8 µM (active).
As to `O=C1NCCc2[nH]c(-c3ccncc3)cc21`, the Potency is 2.64 µM (active).
Take `CC(C=CC(=O)NO)=C[C@@H](C)C(=O)c1ccc(N(C)C)cc1`: the Potency was 0.209 µM (active).
As to `CC(C=CC=C(C)C=CC1=C(C)CCCC1(C)C)=CC=CC=C(C)C=CC=C(C)C=CC1=C(C)CCCC1(C)C`, the Potency is 16.6 µM (active).
The figure for `Cc1coc2c1C(=O)C(=O)c1c-2ccc2c(C)cccc12` is 20.9 µM (active).
For the compound `CC(=O)NCC(=O)N1[C@H]2CC[C@H]1c1cc(Nc3ncc(C(F)(F)F)c(NC4CCC4)n3)ccc12`, the Potency is 5.9 µM (active).
On to `Oc1cc(-c2nc(-c3ccccc3)[nH]c2-c2ccncc2)ccc1Cl`, for which the Potency is 16.6 µM (active).
`OCCNC1CCCc2c1[nH]c1ccc(-c3ccccc3)cc21` (stereo not given): the Potency was 20.9 µM (active).
As for `C=CC[C@@H]1C=C(C)C[C@H](C)C[C@H](OC)[C@H]2O[C@@](O)(C(=O)C(=O)N3CCCC[C@H]3C(=O)O[C@H](C(C)=C[C@@H]3CC[C@H](O)[C@H](OC)C3)[C@@H](C)[C@@H](O)CC1=O)[C@@H](C)C[C@@H]2OC`, the Potency was 1.32 µM (active).
With `C=C(C)[C@@H]1CC[C@]2(C(=O)O)CC[C@]3(C)[C@H](CC[C@@H]4[C@@]5(C)CC[C@H](O)C(C)(C)[C@@H]5CC[C@]43C)[C@@H]12`, the Potency entry was “inactive”.
Consider `NC(=O)Nc1cc(-c2ccc(CN3CCOCC3)cc2)sc1C(N)=O`, for which the Potency is 16.6 µM (active).
Consider `CC(C)(O)Cn1c(NC(=O)c2ccc(-c3cn[nH]c3)s2)nc2cc(CN3CCOCC3)ccc21`, for which the Potency was 1.18 µM (active).
As to `O=C(O)[C@H](CC(=O)N1C[C@@H]2CCCC[C@H]2C1)Cc1ccccc1`, the Potency result was “inactive”.
For the compound `CN1C(C(=O)Nc2ccccn2)=C(O)c2sc(Cl)cc2S1(=O)=O`, the Potency was 4.18 µM (active).
Turning to `CN(C)c1ccc(C(=O)NCCCCCCC(=O)NO)cc1`, the Potency is 1.18 µM (active).
With `C[C@H]1COc2c(N3CCN(C)CC3)c(F)cc3c(=O)c(C(=O)O)cn1c23`, the Potency entry was “inactive”.
Take `N#CC(=Cc1ccc(O)c(O)c1)C(=O)NCc1ccccc1`: the Potency is 26.4 µM (active).
Take `COc1ccc([C@@H]2CNC(=O)C2)cc1OC1CCCC1`: the Potency is 1.18 µM (active).
For the compound `O=C(Nc1cccc(Nc2ncc(Br)c(NCCc3cnc[nH]3)n2)c1)N1CCCC1`, the Potency is 16.6 µM (active).
Consider `CC(C)n1cnc2c(NCCc3ccc(O)cc3)nc(-c3csc4ccccc34)nc21`, for which the Potency was 2.35 µM (active).
Take `COc1cc(O)c2c(c1)C1OC1C[C@H](O)[C@H](O)C(=O)C=CC[C@H](C)OC2=O` (stereo not given in full): the Potency was 4.69 µM (active).
Turning to `CCN(C(=O)c1c(O)c2c(Cl)cccc2n(C)c1=O)c1ccccc1`, the Potency entry was “inactive”.
For the compound `Cc1[nH]c(C=C2C(=O)Nc3ccccc32)c(C)c1CCC(=O)O`, the Potency is 5.26 µM (active).
Take `CN[C@H]1[C@@H](O)[C@@H]2O[C@@H]3O[C@H](C)CC(=O)[C@]3(O)O[C@@H]2[C@@H](NC)[C@H]1O`: the Potency is 0.662 µM (active).
With `Nc1cccc2c1C(=O)N(C1CCC(=O)NC1=O)C2=O` (stereo not given), the Potency entry is “inactive”.
Turning to `CN(CC(=O)N(Cc1ccc(C2CCCCC2)cc1)c1ccc(C(=O)O)c(O)c1)S(=O)(=O)c1c(F)c(F)c(F)c(F)c1F`, the Potency is 13.2 µM (active).
In the case of `N=c1ccn2c(n1)O[C@H]1[C@@H](O)[C@@H](CO)O[C@H]12`, the Potency was 18.7 µM (active).
On to `CS[C@H]1SC[C@@H]2C(=O)N(C)[C@H](C(C)C)C(=O)OC[C@H](NC(=O)c3cnc4ccccc4n3)C(=O)N[C@H](C)C(=O)N(C)[C@@H]1C(=O)N(C)[C@H](C(C)C)C(=O)OC[C@H](NC(=O)c1cnc3ccccc3n1)C(=O)N[C@H](C)C(=O)N2C`, for which the Potency is 0.0066 µM (active).
Regarding `Cc1ccc2nc(NCCN)c3ncc(C)n3c2c1`, the Potency is 3.72 µM (active).
The figure for `O=C(C=CC#Cc1cccc(NS(=O)(=O)c2ccccc2)c1)NO` is 2.09 µM (active); for `O=C1NC(=O)C(=Cc2ccc3nccc(-c4ccncc4)c3c2)S1` it is 0.418 µM (active).
Take `C[C@H]1[C@@H](OC(=O)CCC(=O)O)O[C@@H]2O[C@@]3(C)CC[C@@H]4[C@H](C)CC[C@@H]1[C@@]24OO3`: the Potency is 16.6 µM (active).
As for `CC(C)(O)[C@H]1CC[C@@](C)([C@H]2[C@@H](O)C[C@@]3(C)[C@@H]4C[C@H](O[C@@H]5O[C@H](CO)[C@@H](O)[C@H](O)[C@@H]5O)[C@H]5C(C)(C)[C@@H](O[C@@H]6OC[C@@H](O)[C@H](O)[C@@H]6O)CC[C@@]56C[C@@]46CC[C@]23C)O1`, the Potency entry is “inactive”.
With `CN(C)c1ccc2cc(C(=O)N[C@@H](CCCN=C(N)CCl)C(=O)NCc3ccccc3)ccc2c1`, the Potency was 2.96 µM (active).
For the compound `C[C@@H]1C(=O)O[C@H]2CC34[C@H]5C[C@@H](C(C)(C)C)C36[C@H](OC(=O)[C@@H]6O)O[C@@]4(C(=O)O5)[C@]21O` (stereo not given in full), the Potency entry was “inactive”.
The value for `COc1ccc(C=Cc2cc(OC)c(OC)c(OC)c2)cc1NC(=O)[C@H](N)CO` was 0.0132 µM (active); that for `COc1cccc2c1C(=O)c1c(O)c3c(c(O)c1C2=O)C[C@@](O)(C(=O)CO)C[C@@H]3O[C@H]1C[C@H](N)[C@@H](O)[C@H](C)O1` was 1.32 µM (active).
Regarding `O=C(C=Cc1ccc(CN(CCO)CCc2c[nH]c3ccccc23)cc1)NO`, the Potency was 0.264 µM (active).
